Source: PubChem BioAssay (EPA / NIEHS)
The source made the active and inactive calls. Rule for the calls: active = hit-call score of the fitted dose curve at least 0.9, where 1 is the maximum; inactive = score below 0.9.

experiment: BSK_4H_SRB: Viability Assessment in the BioMAP Diversity Plus: 4H Assay (AID 2283027); conditions: primary human endothelial cells (HUVEC);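 for AC50: curves fitted both ways versus DMSO so AC50 may be loss or gain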
Description: BSK_4H is a cell-based, multiplexed-readout assay that uses umbilical vein endothelium, a human vascular primary cell, with measurements taken at 24 hours after chemical dosing in a 96-well plate.BSK_4H_SRB is an assay component measured in the BSK_4H assay. It measures […] related to cell death using Sulforhodamine staining technology.Data from the assay component BSK_4H_SRB was analyzed into 1 assay endpoint. This assay endpoint, BSK_4H_SRB, was analyzed with bidirectional fitting relative to DMSO as the negative control and baseline of activity. Using a type of viability reporter, gain or loss-of-signal activity can be used to understand changes in the signaling. Furthermore, this assay endpoint can be referred to as a primary readout, because this assay has produced multiple assay endpoints where this one serves a signaling function. To generalize the intended target to other relatable targets, this assay endpoint is annotated to the cell morphology intended target family, where the subfamily is cell conformation.
The levels of cell surface (or secreted, indicated by the prefix "s") biomarker endpoints were measured by ELISA. Overt cytotoxicity to cells in confluent adherent cultures (all systems other than the BT system) was assessed by measuring total protein levels using sulforhodamine B (SRB) staining in parallel cultures at the time of biomarker measurements, indicated as SRB endpoints. For proliferation assays for adherent cell types, individual cell types are cultured at sub-confluence and relative cell numbers quantified by SRB staining at time points optimized for each system (48 h: 3C and CASM3C systems; 72 h: BT and HDF3CGF systems; 96 h: SAg system). SRB was performed by staining cells with 0.1% SRB after fixation with 10% TCA and reading wells at 560 nm.Viability and proliferation of PBMC (T cells) was quantified by Alamar Blue reduction for the SAg and BT systems. For PBMC viability (referred to as PBMC Cytotoxicity within the assay endpoint names), cells were plated (75,000/well in a 96-well plate) and then chemical samples added for 1 h before addition of activators, SEB and TSST-1 (20 ng/mL final concentration each). Cells were incubated for 90 h. Then, Alamar Blue (20 uL/well) (Invitrogen, Cat DAL1100) was added for 6 h, and the plates were read with a fluorescence microplate reader at 546/580 nm (excitation/emission). For PBMC proliferation, cells were plated and activated as above but incubated for only 16 h prior to addition of Alamar Blue. Plates were read after 6 h.

Structure (SMILES)	outcome	AC50
COc1ccc2c(c1)c(CC(=O)O)c(C)n2C(=O)c1ccc(Cl)cc1	inactive	
Clc1cc(Cl)c(Cl)cc1Cl	inactive	
Cc1ccc(C)c(O)c1C	inactive	
NS(=O)(=O)c1cc2c(cc1Cl)NCNS2(=O)=O	inactive	
CC1(C)NC(=O)NC1=O	inactive	
CC(=O)OC/C=C(\C)CCC=C(C)C	inactive	
NC(=O)Cn1c(=O)cc(CCN2CCN(c3nccc4sccc34)CC2)c2ccc(F)cc21		3.97 µM (active)
C1CCC(SSC2CCCCC2)CC1	inactive	
CCOC(=O)C(C)(C)Oc1ccc(Cl)cc1	inactive	
Nc1ccccc1N	inactive	
CCCCOC(=O)CCCCCCCCC(=O)OCCCC	inactive	
CN[C@H]1CC[C@@H](c2ccc(Cl)c(Cl)c2)c2ccc(S(N)(=O)=O)cc21		18.2 µM (active)
Cc1c(C(=O)O)c(O)cc2c1C(=O)c1c(O)c([C@@H]3O[C@H](CO)[C@@H](O)[C@H](O)[C@H]3O)c(O)c(O)c1C2=O	inactive	
CN1CCCC1=O	inactive	
c1cc(-c2ccncc2)ccn1	inactive	
COc1cc(S(=O)(=O)O)c(C)cc1N=Nc1c(O)ccc2cc(S(=O)(=O)O)ccc12	inactive	
COCCOC[C@H](CC1(C(=O)NC2CCC(C(=O)O)CC2)CCCC1)C(=O)Oc1ccc2c(c1)CCC2 (stereo not given in full)	inactive	
Cc1ccc2ncccc2c1	inactive	
CC(CO)OC(C)CO (stereo not given) (tested in a mixture with another compound)	inactive	
CC(C)c1ccc(C(=O)N=C(N)N)cc1S(C)(=O)=O	inactive	

Structure (SMILES)	outcome	AC50
CC1=C(/C=C/C(C)=C/C=C/C(C)=C/CO)C(C)(C)CCC1	inactive	
COc1ccc(C)cc1N	inactive	
O=C(O)CCCCC(=O)O	inactive	
CCCCCCCCCCCCCCCC	inactive	
CCCCN(CCCC)CCCC	inactive	
CCCCCCCCCCCCCCCCCC(=O)O	inactive	
OC[C@@H](O)[C@@H](O)[C@H](O)[C@H](O)CO	inactive	
Cc1ccc(C)c(C)c1	inactive	
CC(=O)OCCOCCOCCOC(C)=O	inactive	
CCCCCCCCCCO	inactive	
COC(=O)c1ccc(O)cc1	inactive	
Nc1ccc2c(c1)C(=O)c1ccccc1C2=O	inactive	
CC(C)(C)c1cc(O)c(C(C)(C)C)cc1O		3.45 µM (active)
Cc1cccc(C)c1O	inactive	
Cc1ccc(N(C)C)cc1	inactive	
CCNc1cccc(C)c1	inactive	
O=c1[nH]cc(F)c(=O)[nH]1	inactive	
COc1cc(-c2nc(NC(=O)c3cc4cc(C)cc(C)c4n3CC(=O)O)sc2CCC2CCCCC2)c(OC)cc1Cl		4.62 µM (active)
CC(=O)Oc1ccccc1C(=O)O	inactive	
CCCc1cc(=O)[nH]c(=S)[nH]1	inactive	
